Results on 29 compounds are retold here after PubChem BioAssay AID463 (The Scripps Research Institute Molecular Screening Center, 2006).

Hit rate of the full screen: of about 56,000 compounds, about 710 (1.3%) were called active. This is one part of a sample in which actives are shown more often than they occur. Unmarked numbers belong to inactive results.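 How the source made its calls: active means inhibition above the mean inhibition of all tested compounds plus 3 SD (cut at about 28% in these data); inactive means the rest.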

This assay in a line: cytotoxicity toward Jurkat T cells, primary screen, cytotoxicity control, cell-based, Jurkat E6.1, 60K MLSMR library (AID 463). Particulars: Jurkat E6.1 viability, ATP luminescence, 48 h; at 4 µM; hits give high values.
For `O=C(c1ccco1)N1CCN(C(=O)C2CC(c3ccc(Cl)c(Cl)c3)=NO2)CC1` (centres undefined), the inhibition – broadly, the drop in the measured response relative to a control, in per cent – is -1.7%. With `Cc1ccc2[nH]c(=O)c(COC(=O)c3ccccn3)cc2c1`, the inhibition was -6.3%.

Consider `C=CCNC(=O)CCCOc1cccc(C)c1`, for which the inhibition was 4.8%. Regarding `COc1ccc(C(=O)Nc2ccc3c(c2)OCO3)cc1OC`, the inhibition was 16.3%. Regarding `O=C(c1ccccc1)c1cccn1CC(=O)N1CCN(c2ccc(F)cc2)CC1`, the inhibition was -0.4%. The figure for `Nc1nonc1-c1nc2ccccc2n1Cc1ccc(F)cc1` is 20.3%; for `CCn1nnc(NC(=O)c2cc(Cl)c(OC)c(Cl)c2)n1` it is -2%; for `Cc1cc(N(C)C)cc(C)[n+]1[O-]` it is -7.1%. As for `COC(=O)CSC1=C(C#N)C(c2ccccc2OC)C(C(=O)OC)C(=O)N1` (centres undefined), the inhibition is 5.3%.

With `CCCCNC(=O)CSc1nccn1Cc1ccccc1`, the inhibition is -7.9%. Take `CCOC(=O)CSc1nnc(CNc2nc(-c3ccccc3)cs2)n1C`: the inhibition is 0%. The figure for `Cc1ccc(S(=O)(=O)NCc2csc(C)n2)c(C)c1` is -3.9%; for `CCOC(=O)c1c(NC(=O)c2ccc(Br)o2)sc2c1CCCC2` it is 6.2%; for `COc1ccccc1N1CCN(C(=O)CN(Cc2ccc(Cl)cc2)S(C)(=O)=O)CC1` it is 9.3%. The figure for `CC(=O)OC(C(=O)NCCc1ccccc1)c1cccnc1` (centres undefined) is -5.8%; for `Nc1c(C(=O)NCc2ccccc2)nnn1Cc1cccc(Cl)c1` it is 83.8% (active). In the case of `Cc1ccc(N(CC(O)CN2CCCC2)S(=O)(=O)c2ccccc2)cc1` (centres undefined), the inhibition is 2.6%.

In the case of `COc1ccc(CCNC(=O)CCCCn2c(=O)[nH]c3ccccc3c2=O)cc1OC`, the inhibition is -5.9%. For the compound `CCc1cc(=O)oc2cc(OCC(=O)N3CCCc4ccccc43)ccc12`, the inhibition is -8.4%.

Consider `CCCOC(=O)c1[nH]c2c(c1C)C(=O)CC(c1cc(OC)c(OC)c(OC)c1)C2` (centres undefined), for which the inhibition was 45.9% (active). Consider `CC(C)CNC(=O)c1cc(-c2ccc(Br)cc2)on1`, for which the inhibition was 1.8%. In the case of `Cc1cc(C)nc(NC(=O)Nc2ccccc2C(F)(F)F)n1`, the inhibition was 45.2% (active). The figure for `CCCc1[nH]nc2c1C(c1ccc(OC(=O)c3ccco3)cc1)C(C#N)=C(N)O2` (centres undefined) is 0.7%. In the case of `CCN(CC)S(=O)(=O)c1cccc(C(=O)Nc2ccccc2)c1`, the inhibition is 29.7% (active). As for `COc1ccc(OCC(=O)N2CCOCC2)cc1`, the inhibition is -4.3%. On to `Cc1cccc(-n2c(O)c(C=Nc3ccccc3N)c(=O)[nH]c2=O)c1`, for which the inhibition is 46.2% (active).

As to `Cc1ccc(S(=O)(=O)N2CCCC2CO)cc1` (centres undefined), the inhibition is -3.1%. As for `CNC(=O)CSc1nnnn1-c1ccc(C)cc1C`, the inhibition is -4.9%.

Consider `COc1ccc(C(c2nnnn2C2CCCCC2)N2CCN(c3ccccc3F)CC2)cc1` (centres undefined), for which the inhibition was -5.7%.
